# HEK293 cAMP ctrl: qHTS Assay for Agonists of the Thyroid Stimulating Hormone Receptor: Activators of Intracellular cAMP Concentrations in Parental HEK 293; parental HEK293 CNG cAMP sensor, membrane potential fluorescence; Potency, µM (series often up to 57.1 µM), without a hit: at the top dose activation, most hits filed as activators; actives 2.5% (n = 73,000); note: % of control where 0% means no effect; nearly all actives have a fitted effect of over 55% in size
#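 Parental HEK 293 cells stably expressing a modified CNG channel (no TSHR) report cAMP rise as membrane depolarization. Membrane potential dye with 100 uM RO 20-1724 was loaded for 60 min at room temperature, then compound added for 30 min; fluorescence read at 590 nm.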
# TSHR ag: qHTS Assay for Agonists of the Thyroid Stimulating Hormone Receptor; Thyrotropin receptor (Homo sapiens), P16473; HEK293-CNG-TSHR cells (CNG channel as cAMP sensor), membrane potential dye, cAMP; Potency, µM (top dose mostly 57.1 µM), for inactives: at the top dose activation, hits mostly activators; actives 0.48% (n = 73,000); AID 926, 2007; active = well fitted activation curve with a large enough effect in the main read-out, with a control signal flat, not every such curve was filed as active; inconclusive = small, poorly fitted or top-dose-only effect, or a change in a side signal; inactive = no such curve, though single readings can be large or run the other way; % of control where 0% means no effect;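 note: the control signal comes from parental cells without the receptor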
#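 cAMP rise detected as CNG-channel membrane depolarization by fluorescent dye (emission 590 nm), 30 min after compound, following 60 min dye loading containing 100 uM RO 20-1724 at room temperature. Cells: TSHR/CNG HEK 293, with parental CNG HEK 293 as control.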
# Caspase-7 inhib: qHTS Assay for Allosteric/Competitive Inhibitors of Caspase-7 | actives 0.02% (n = 75,000) | Potency, µM (doses to about 57.5 µM), without a hit: top-dose activity change, negative = inhibition, hits mostly inhibitors | AID 889, 2007 | recombinant caspase-7, Ac-DEVD-AFC fluorescence rate; active = well fitted inhibition curve with a large enough effect in the main read-out, with a control signal flat, not every such curve was filed as active; inconclusive = small, poorly fitted or top-dose-only effect, or a change in a side signal; note: % of control where 0% means no effect
# Target sequence (P55210 24-198 limits assumed): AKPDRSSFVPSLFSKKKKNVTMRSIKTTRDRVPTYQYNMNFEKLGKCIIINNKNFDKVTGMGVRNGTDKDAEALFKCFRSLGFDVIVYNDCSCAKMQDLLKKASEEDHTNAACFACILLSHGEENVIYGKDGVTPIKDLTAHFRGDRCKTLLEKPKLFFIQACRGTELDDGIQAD
# Target sequence (P55210 207-303 limits assumed): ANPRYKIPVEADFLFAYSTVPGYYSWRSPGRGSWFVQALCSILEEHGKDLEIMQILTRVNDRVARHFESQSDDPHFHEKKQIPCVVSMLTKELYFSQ
# PK Bst: Pyruvate Kinase; Potency, µM; purified pyruvate kinase, luminescence ATP production; ribose 5-phosphate activator present at AC10; AID 361, 2006; actives 1.2% (n = 51,000); in the data active = potency below about 11 µM; inconclusive = mostly about 12 µM to 25 µM;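 the screen sought inhibitors and activators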;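 note: scaled between full activation by ribose 5 phosphate and full inhibition by luteolin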
# GBA activity: Glucocerebrosidase. Lysosomal acid glucosylceramidase (Homo sapiens), P04062. Potency, µM. purified enzyme, resorufin glucoside fluorescence (screen aimed at inhibitors), 20 min. AID 360, 2006. actives 1.1% (n = 48,000); in the data active = potency below about 15 µM; inconclusive = mostly about 16 µM to 33 µM;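 note: the screen sought inhibitors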
#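 Normal human glucocerebrosidase (0.2 nM final) was assayed with resorufin β-D-glucopyranoside (30 uM final) in 50mM citric acid/KH2PO4, 10mM sodium taurocholate, 0.01% tween-20, pH 5.9. Compounds were titrated; fluorescence (Ex 548, Em 600) read after 20 min at RT.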
# Casp1 inh: qHTS Assay for Allosteric/Competitive Inhibitors of Caspase-1; P29466; Caspase-1 enzyme, Ac-WEHD-AFC fluorogenic rate; Potency, µM (top dose mostly 57.5 µM), without a hit: at the top dose activity change, negative = inhibition, most hits filed as inhibitors; actives 0.03% (n = 75,000);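 note: plate controls were vehicle for no effect and no substrate for full effect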
# Target sequence (P29466 120-297 limits assumed): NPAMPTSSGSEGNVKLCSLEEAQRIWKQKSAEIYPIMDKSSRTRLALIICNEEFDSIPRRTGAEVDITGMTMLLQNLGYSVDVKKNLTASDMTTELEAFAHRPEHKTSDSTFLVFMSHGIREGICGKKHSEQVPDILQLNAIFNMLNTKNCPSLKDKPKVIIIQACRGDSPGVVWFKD
# Target sequence (P29466 317-404 limits assumed): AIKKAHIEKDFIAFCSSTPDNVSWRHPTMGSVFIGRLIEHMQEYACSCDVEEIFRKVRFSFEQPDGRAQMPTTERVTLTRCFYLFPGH
# Active calls of the source: *; i = inactive; ? = inconclusive; . = no result given; ! = not active in a repeat; [ ] = remark or other dose. An excerpt weighted towards active compounds, which were near 4% of everything screened. Unless noted, calls come from the whole dose curve; as a rule, active = well fitted curve in the direction sought with a large enough effect; inconclusive = small, poorly fitted or top-dose-only effect, or another doubt; inactive = no such curve, though single readings can be large; an effect the other way counts as inactive or inconclusive. Potency is the fitted concentration of half-maximal effect.
SMILES,HEK293 cAMP ctrl,TSHR ag,Caspase-7 inhib,PK Bst,GBA activity,Casp1 inh
O=C(O)CCCc1ccc2ccc3ccccc3c2c1,12%[11.4 µM],3%[11.4 µM],1%[11.5 µM],.,.,-1%[11.5 µM]
O=C(C1CC1c1ccccc1)N1CCN(c2cccc(Cl)c2)CC1 (stereo unspecified),32µM*,?,-2%,>57,>77,-2%
CCOC(=O)c1cnc(-n2nc(C)cc2C)nc1N(C)C,7%,6%,0%,11*,>77,0%
CC[C@H]1C2=C3C(CC[C@H]4C(OCc5ccc(F)cc5C(F)(F)F)OC[C@](C)([C@@H]34)N(C(=O)OC(C)(C)C)C2)C(COC)C1COC (stereo partly specified),6%,.,0%,.,.,1%
O=C(c1cc(-c2ccc3c(c2)OCO3)on1)N1CCN(c2ccccc2)CC1,?,?,-4%,.,.,0%
Cc1nc2c(ccc3nc(NC(=O)c4ccc5c(c4)OCCO5)sc32)s1,?,?,0%,0.29*,7.4*,1%
CC(C)C(c1nnnn1C1CCCCC1)N1CCc2ccccc2C1 (stereo unspecified),5µM*,?,1%,>57,.,0%
O=S(=O)(c1ccccc1)N1CN2CN(C1)CN(S(=O)(=O)c1ccccc1)C2,9%[11.4 µM],0%[11.4 µM],-2%[11.5 µM],.,.,3%[11.5 µM]
O=C(Nc1ccc([N+](=O)[O-])cc1Cl)c1cc(Cl)ccc1O,0.5µM*,?,1%,.,.,-2%
Cc1ccc(-n2nnc3c(=O)n(Cc4cc(C)ccc4C)cnc32)cc1,20µM*,?,1%,>57,>77,2%
CCCOc1ccc(-c2nc(C#N)c(N3CCN(CC)CC3)o2)cc1,31%,.,-1%,5.8*,?,-1%
O=C(Nc1ccc2c(c1)OCCO2)c1ccc(Cl)c(S(=O)(=O)N2CCOCC2)c1,?,?,2%,>57,>77,0%
CCn1cc(SCC(=O)Nc2cc(C)on2)c2ccccc21,5%,-5%[11.4 µM],1%,.,.,1%
COc1ccc(CNc2ccnc(-c3ccccc3Cl)n2)c(OC)c1,10µM*,?,-3%,.,.,-4%
COc1ccc2[nH]c3nc(SCc4nnc(-c5ccccc5)o4)nnc3c2c1,19%,8%,4%,>57,i,-10%
CCCCN1CCCCC1C(=O)Nc1c(C)cc(C)cc1C (stereo unspecified),20µM*,?,0%,>57,>77,1%
COc1ccc(N2CCN(C(=O)CSc3ccccc3)CC2)cc1,-1%[11.4 µM],-6%[11.4 µM],1%,.,.,-1%
CCc1ccc2oc(-c3cccc(NC(=O)c4cccnc4)c3)nc2c1,-11%,1%,-2%,4.1*,?,-3%
CCCCCSc1nc2c(cnn2-c2ccccc2)c(=O)[nH]1,3%,3%,-1%,>57,13*,3%
CCCc1cc(=O)oc2cc3oc(C)c(C)c3cc12,25µM*,?,-2%,>57,>77,-1%
CC(=NC1CCCCC1)c1ccccc1O,0%[11.4 µM],-1%[11.4 µM],1%[11.5 µM],.,.,-5%[11.5 µM]
COc1ccc(C(c2nnnn2C(C)(C)C)N2CCN(c3nc4ccccc4s3)CC2)cc1 (stereo unspecified),30%,10µM*,-1%,>57,.,-2%
CCOC(=O)c1c(NC(=O)Cn2nnc3ccccc32)sc2c1CCC(C)C2 (stereo unspecified),14%,12%,-2%,>57,>77,-7%
CCn1c(=O)c(=O)[nH]c2cc(C(=O)Nc3ccc(S(=O)(=O)N4CCCC4)cc3)ccc21,60%,0%[11.4 µM],-3%,>57,5.1*,0%
CCOC(=O)C1CCCN(c2ncnc3c2oc2ccccc23)C1 (stereo unspecified),?,?,1%,.,?,-1%
SMILES,HEK293 cAMP ctrl,TSHR ag,Caspase-7 inhib,PK Bst,GBA activity,Casp1 inh
Cc1ncn(-c2ccccc2O)c1C,-3%[11.4 µM],-3%[11.4 µM],-1%[11.5 µM],.,.,1%[11.5 µM]
CN1CCN(CCCBr)CC1,-7%[11.4 µM],25%[11.4 µM],0%[11.5 µM],.,.,2%[11.5 µM]
COc1ccc(CC(=O)N2CCN(c3ccccn3)CC2)cc1,-7%,13%,-1%,>57,>77,1%
COCCN1Cc2cccc(C(=O)Nc3ccc(S(=O)(=O)N4CCCCCC4)cc3)c2C1=O,16%,.,2%,>57,15*,-1%
CC(=O)N1CN(Cc2ccccn2)Cc2c1sc1c2CCCC1,23%,6%,-28%,>57,15*,?
CCCCNc1nc(C)nc2c1nc(-c1ccccc1)n2CC(C)(C)CN(C)C,32µM*,?,0%,.,.,1%
COc1ccccc1-c1cc(-n2ccnc2)ncn1,32µM*,?,-5%,.,.,0%
CC(=O)N1CCN(c2ccc(NC(=O)c3ccccc3Br)cc2Cl)CC1,-6%,1%,-2%,>57,0.33*,-1%
CN(C)c1ccc(N/C=C/C(=O)c2ccccc2)cc1,-8%,-13%,-4%,0.42*,>77,-6%
O=C(Nc1ccccn1)c1ccc2ccccc2n1,?,?,-3%,9*,.,-1%
Cc1ccc(S(=O)(=O)Nc2ccc3c(c2)ncn3C(C)(C)C)cc1,8%,4%,-1%,.,.,2%
CN(C)c1ccc(-c2nc3ccccc3n2C)cc1,-24%,-8%[11.4 µM],-1%,1.1*,?,-1%
COc1ccc(NC(=O)N2CC3(CCN(C(=O)c4ccc(OC)cc4)CC3)C2)cc1,16%,5%,0%,.,.,-6%
CCN(CC)c1ccc(C2C(C(=O)OCCOC(C)C)=C(C)NC3=C2C(=O)CCC3)cc1 (stereo unspecified),-2%,7%,?,.,.,.
CCCC=O,-5%,-6%,0%,.,.,0%
Cc1cc(C(=O)Nc2ccccn2)no1,1%,-1%,1%,>57,>77,-1%
O=C(c1cc(C(F)(F)F)cc(C(F)(F)F)c1)N1CCC2(CC1)CCN(c1ccccn1)CC2,16µM*,?,-5%,.,.,-5%
COc1ccccc1CNc1cc(-c2ccccc2C(F)(F)F)ncn1,?,?,-5%,.,.,0%
Cc1noc(C)c1C(=O)OCC(=O)c1ccc[nH]1,5%,6%,-3%,>57,>77,0%
Cc1cc(NC(=O)c2cc(-c3cccs3)nc3ccccc23)no1,16µM*,?,-15%,.,.,-11%
O=C(Nc1ccccc1)c1cccc(-c2nnc(-c3ccccc3)o2)c1,32µM*,?,0%,>57,>77,-1%
O=C(O)c1cc(O)c2c(c1)[C@H]([C@H]1c3cc(C(=O)O)cc(O)c3C(=O)c3c(O[C@@H]4OC(CO)C(O)C(O)C4O)cccc31)c1cccc(O[C@@H]3OC(CO)C(O)C(O)C3O)c1C2=O (stereo partly specified),.,.,10µM*,.,.,25µM*
C[C@H](CC(=O)O)C(C(=O)O)C(=O)O,3%[11.4 µM],0%[11.4 µM],3%[11.5 µM],.,.,-6%[11.5 µM]
COc1ccc(-c2nnc3sc(CN4C(=O)c5ccccc5C4=O)nn23)cc1,12%,16µM*,0%,>57,.,1%
CC(Oc1ccc(Br)cc1)C(=O)N1CCc2ccccc21 (stereo unspecified),25µM*,?,-2%,>57,>77,-1%

# Screens: PubChem BioAssay, National Center for Advancing Translational Sciences (NCATS)
